# Inconclusive results are not listed. Where a call stands in place of a potency, no number is given. Active and inactive are the calls of the source. Calls come from the whole dose curve; as a rule, active = well fitted activation curve with a large enough effect; inconclusive = small, poorly fitted or top-dose-only effect; inactive = no such curve, though single readings can be large or run the other way.
# Assay: qHTS assay for re-activators of p53 using a Luc reporter: Hit Validation with no p53 Expressed
# Conditions: p53-null cells, luciferase reporter counter-screen; series mostly up to 46.1 µM
# Procedure, shortened: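 Counter-screen of primary hits in a cell line not transfected with p53, in Opti-MEM with 10% FBS; compounds at several concentrations (10 mM stock, 1:5; top 46.1 µM in well), 24 h at 37 deg C, 5% CO2. Luminescence read after 10 min with Amplite reagent.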
# Potency is the fitted concentration of half-maximal effect.
row,SMILES,Potency
1,O=C(CCN1C(=O)/C(=C/c2ccccc2Cl)SC1=S)N1CCOCC1,inactive
2,O=C(/C=C/c1ccccc1)NC1CCSC1=O (centres undefined),16.4 µM (active)
3,O=C(CCS(=O)(=O)c1ccccc1)Nc1ccc(-c2nc3ccccc3s2)cc1,inactive
4,O=C(Nc1ccccc1Cl)c1ccc2c(=O)n3c(nc2c1)CCC3,inactive
5,Cc1ccc(C(=O)Nc2cnc3sc(C)nn3c2=O)cc1,inactive
6,Cc1cc(C)n2cc(CSc3nc4ccccc4s3)nc2n1,inactive
7,C(=C\c1nc(-c2ccccc2)no1)/c1ccccc1,inactive
8,CC(C)(C)CC(=O)O/N=C(\N)c1ccccn1,0.164 µM (active)
9,O=C(Nc1cccc(O)c1)C(=O)Nc1ccccn1,inactive
10,Cc1ccc(C(C)C)c(OCc2ccc(C(=O)N/N=C/c3ccc(O)cc3O)cc2)c1,inactive
11,CC(=O)c1c(C)[nH]c(C(=O)OCC(=O)c2ccc(C)s2)c1C,inactive
12,CN1CCN(C2=C(Cl)C(=O)N(Cc3ccccc3)C2=O)CC1,inactive
13,Fc1cccc(NCc2cn3ccccc3n2)c1,inactive
14,COc1ccc(N2CCN(CCCNC(=O)C3(S(=O)(=O)c4ccc(Cl)cc4)CC3)CC2)cc1,inactive
15,COc1cc(N=c2c([N+](=O)[O-])nn(-c3ccc4c(c3)OCCO4)n2O)cc(OC)c1,inactive
16,Cc1ccc(C2=CC(c3ccc(N(C)C)cc3)n3nnnc3N2)cc1 (centres undefined),inactive
17,Clc1ccc(OCc2nc(-c3ccccn3)no2)c(Br)c1,inactive
18,CN(Cc1ccccc1)c1ncnc2ccc(Br)cc12,inactive
19,CCOc1ccc(C(O)Cc2nc3ccccc3n2C)cc1 (centres undefined),inactive

# From PubChem BioAssay AID624331 (National Center for Advancing Translational Sciences (NCATS), 2012)
